High-throughput results from PubChem BioAssay.
Only some compounds are listed: those with a hit (about 18% of all), similar ones and a draw of the others.
TDP1 cell CPT: growth inhibition of DT40 Tdp1-/-;hTDP1 cells with camptothecin (screen for TDP1 inhibitors); chicken DT40 Tdp1-/-;hTDP1 cells + 20 nM CPT, ATP luminescence, 48 h; Potency, µM (doses to about 46.2 µM), for the others: at the top dose activity change, negative = growth inhibition, usual class: inhibitors; 420,000 compounds, 12% hits; AID 686979; note: nearly all actives have a fitted effect of over 55% in size
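Cell growth measured by CellTiter-Glo luminescence after a minimum 48 h, 37 C compound exposure with 20 nM CPT in Tdp1-knockout DT40 cells stably expressing hTDP1, seeded 400/well; qHTS titration format.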
KAT2A inh: GCN5L2 (KAT2A) acetyltransferase inhibition | Q92830 | GCN5L2 HAT assay, ThioGlo1 CoA-SH fluorescence | Potency, µM (titrated, usually from 58.9 µM), without a hit: at the highest dose activity change, negative = inhibition, actives largely listed as inhibitors | 390,000 compounds, 0.21% hits
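qHTS, 1536-well. 20nM enzyme, pH 7.5 HEPES/EDTA/Tween-20 buffer; 15 min compound preinc., RT. Start: 75uM H3(1-25), 70uM AcCoA, 50uM ThioGlo1. Read Ex340/Em540 at t=0 (autofluorescence flag) and t=20 min.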
DT40 TDP1 no CPT: qHTS for Inhibitors of human tyrosyl-DNA phosphodiesterase 1 (TDP1): qHTS in cells in absence of CPT | DT40 Tdp1-/- hTDP1 cells, no CPT, ATP luminescence, 48 h | Potency, µM (series often up to 46.2 µM), inactives show at the top dose activity change, negative = growth inhibition, usual class: inhibitors | 420,000 compounds, 15% hits | AID 686978, 2013; note: nearly all actives have a fitted effect of over 55% in size
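DT40 Tdp1-/-;hTDP1 cells, no CPT (DMSO vehicle only), 400 cells/well; compounds pin-transferred; ≥48 hr, 37 °C; CellTiter-Glo 30 min RT dark, luminescence read.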
PLK1 PBD block: PLK1 (human) polo-box domain binding inhibition | Plk1 PBD binding of FITC phosphopeptide, fluorescence polarization | Potency, µM, inactives show max response, negative = inhibition, hits mostly inhibitors | 360,000 compounds, 2.8% hits | AID 720504; note: series mostly up to about 57 µM; nearly all actives have a fitted effect of over 65% in size
VDR inhibitor: blocks the human vitamin D receptor. VDR-SRC2-3 peptide fluorescence polarization, 2 h. Potency, µM, inactives show max response, negative = inhibition, hits mostly inhibitors. 400,000 compounds, 0.93% hits
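VDR–SRC2-3 interaction, FP format. Cmpds 23 nl via pintool, brief spin, 2 h ambient incubation.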
TDP1 inh: TDP1 (human) enzyme inhibition; 350,000 compounds, 0.28% hits; recombinant TDP1, AlphaScreen DNA substrate cleavage; AID 485290; Potency, µM (top dose mostly 130 µM), for inactives: at the highest dose activity change, negative = inhibition, most hits filed as inhibitors; Q9NUW8; note: nearly all actives have a fitted effect of over 40% in size
Target sequence (Q9NUW8 whole entry, looked up): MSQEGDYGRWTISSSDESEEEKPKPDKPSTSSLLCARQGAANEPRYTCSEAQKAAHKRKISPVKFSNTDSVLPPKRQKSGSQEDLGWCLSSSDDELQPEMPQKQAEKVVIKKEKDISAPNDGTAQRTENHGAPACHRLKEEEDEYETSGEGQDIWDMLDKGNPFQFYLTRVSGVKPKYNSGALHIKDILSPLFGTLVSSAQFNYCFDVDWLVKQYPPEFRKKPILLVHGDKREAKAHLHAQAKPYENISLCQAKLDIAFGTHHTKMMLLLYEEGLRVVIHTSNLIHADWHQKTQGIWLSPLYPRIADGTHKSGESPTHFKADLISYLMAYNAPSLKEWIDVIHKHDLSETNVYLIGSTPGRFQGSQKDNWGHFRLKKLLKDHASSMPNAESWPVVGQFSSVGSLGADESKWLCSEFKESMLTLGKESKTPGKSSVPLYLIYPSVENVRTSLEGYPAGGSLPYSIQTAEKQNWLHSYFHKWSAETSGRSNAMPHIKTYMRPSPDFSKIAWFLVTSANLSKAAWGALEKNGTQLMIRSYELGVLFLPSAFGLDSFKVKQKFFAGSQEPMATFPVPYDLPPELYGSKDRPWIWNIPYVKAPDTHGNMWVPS
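Compounds were preincubated with Tdp1 (1 nM final) for 15 min at room temperature before substrate (15 nM final) started a 5 min reaction; beads (10 ug/ml final) were then added for 10 min before AlphaScreen detection.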
Active calls of the source: *; ? = inconclusive; . = not tested or not shown; [ ] = dose if it differs, or a comment. Calls come from the whole dose curve; as a rule, active = well fitted curve in the direction sought with a large enough effect; inconclusive = small, poorly fitted or top-dose-only effect, or another doubt; inactive = no such curve, though single readings can be large; an effect the other way counts as inactive or inconclusive. % is set by controls: 0 for no effect and ±100 for the full control effect; potency is the fitted concentration of half-maximal effect.

SMILES	TDP1 cell CPT	KAT2A inh	DT40 TDP1 no CPT	PLK1 PBD block	VDR inhibitor	TDP1 inh
O=C(CC1C(=O)NCCN1C(=O)c1ccccc1)Nc1cc(Cl)ccc1Cl (stereo not drawn)	-4%	-3%	-9%	-11%	-20%	1%
O=C(C[C@H]1C(=O)N(c2ccccc2)C[C@@H]1Cc1ccccc1)Nc1ccc(Br)cc1	13µM*	.	9.2µM*	-14%	.	.
CC(=O)CSc1nc(-c2ccccc2)c(-c2ccccc2)o1	-30%	-18%	3%	0%	1%	.
COCCNC(=S)N1CCc2cc(OC)c(OC)cc2C1COc1ccc(F)cc1 (stereo not drawn)	?	-7%	?	-3%	18%	2%
O=C(NCCCN1CCOCC1)c1cccc(NC(=O)c2ccccc2)c1	8%	.	-1%	-11%	9%	.
CCS(=O)(=O)N1CCC(C(=O)NCCC2=CCCCC2)CC1	-9%	2%	5%	0%	15%	-2%
COc1c(C)cc(S(=O)(=O)NCCc2c(C)[nH]c3ccccc23)c(C)c1C	?	-15%	?	.	7%	12%
Cc1ccc(C(=O)N[C@@H](C)CN2C3=NC[C@H](C(C)C)N3C[C@H]2Cc2ccc(O)cc2)cc1Br	4.6µM*	-19%	5.8µM*	27µM*	-28%	8%
CC1(C)Cc2[nH]c(=S)c(C#N)cc2CO1	-24%	?	-26%	17µM*	?	6%
O=C(CCN(CCO)Cc1ccccc1)Nc1ccc(Br)cc1	?	-6%	?	-3%	10%	-1%
ClCc1ncc(-c2ccc(Cl)cc2)o1	15µM*	-3%	16µM*	0%	-2%	6%
CCOC(=O)c1ccccc1NC(=O)c1cnc(N2CCOCC2)c2ccccc12	?	-5%	16µM*	.	8%	3%
CCOc1ccccc1C(=O)Nc1ccc(-n2nncc2-c2ccccc2)cc1	?	0%	23µM*	.	-2%	5%
CCCc1nc2c(sc3nc4c(cc32)COC(C)(C)C4)c(=O)n1CCN(CC)CC	?	-2%	?	-9%	-2%	3%
CC(C)N(C(=O)CSc1ccc(S(=O)(=O)N2CCCCC2)cn1)c1ccccc1	?	-9%	15µM*	?	1%	1%[56.1 µM]
O=C(/C=C/c1ccco1)NC(=S)Nc1cccc(-c2nc3ccccc3s2)c1	4.6µM*	.	5.8µM*	-10%	-20%	.
CCOc1cc(CNC2CCCC2)ccc1OCc1ccccc1Cl	13µM*	1%	21µM*	0%	3%	-1%
CN(Cc1ccccc1)C(=O)COC(=O)c1cc([N+](=O)[O-])ccc1N1CCOCC1	-3%	-7%	?	-3%	-5%	.
O=C(NCCN1Cc2ccccc2OC(c2ccccc2F)C1)c1ccco1 (stereo not drawn)	13%[9.04 µM]	.	?	.	.	.
CCOC(=O)Cc1c(C)nc2c(-c3cccc(Br)c3)cnn2c1C	?	-21%	21µM*	5%	6%	0%
COCCN(Cc1cc2cc(C)ccc2nc1Cl)C(=O)Nc1ccccc1OC	16µM*	-2%	16µM*	1%	-6%	0%
Cc1cccc(NC(=O)Cn2c(=O)n3nc(CCn4nc(C)cc4C)nc3c3ccccc32)c1	18µM*	-41%	13µM*	3%	-17%	0%
C#CCNC(=O)c1cc(-c2ccccc2)sc1N	?	.	?	-9%	.	.
CCCn1c(=O)c(C(=O)NC(C)c2ccccc2)c(O)c2ccccc21 (stereo not drawn)	?	-3%	26µM*	-11%	-22%	.
CC(=O)NC(CC(=O)Nc1nc(-c2ccc(N(C)S(C)(=O)=O)cc2)cs1)c1ccccc1 (stereo not drawn)	21µM*	-5%	16µM*	0%	23%	8%
SMILES	TDP1 cell CPT	KAT2A inh	DT40 TDP1 no CPT	PLK1 PBD block	VDR inhibitor	TDP1 inh
CS(=O)(=O)N(Cc1ccccc1Cl)c1ccc(C(=O)NCc2ccccn2)cc1	-17%	-3%	?	4%	-16%	5%
Cc1sc2ncn(CC(=O)N3CCN(c4cccc(Cl)c4)CC3)c(=O)c2c1S(=O)(=O)N1CCC(C)CC1	?	-5%	23µM*	.	0%	6%
CCOc1ccccc1-c1cc(C(=O)N/N=C/c2ccc(O)c(OC)c2)c2ccccc2n1	1.5µM*	-6%	0.58µM*	-3%	8%	-8%
CCC(=O)Nc1cccc(NC(=S)NC(=O)c2ccc(Cl)cc2)c1	18µM*	-12%	15µM*	5%	-12%	2%
CC(C)c1ccc(NC(=O)CCNS(=O)(=O)c2ccc3c(c2)oc(=O)n3C)cc1	-28%	-6%	-27%	.	-9%	4%
COC(=O)C(NC(C)=O)(Nc1nc2c(C)cc(C)cc2s1)C(F)(F)F (stereo not drawn)	?	-8%	16µM*	?	-21%	0%
Cc1ccc(C)c(NC(=O)Cc2nc(CCl)cs2)c1	26µM*	-2%	21µM*	-9%	2%	8%
Cn1c(=O)oc2cc(S(=O)(=O)NCCC(=O)Nc3ccc(F)cc3F)ccc21	-7%	-2%	-14%	.	-20%	-1%
NC(=O)c1ncn(C2OC(CO)C(O)C2O)n1 (stereo not drawn)	.	.	.	.	9%	8%[56.1 µM]
O=S(=O)(O)Sc1ccccc1	23µM*	.	21µM*	6µM*	.	.
CC(NC(=O)c1ccc2c(c1)OCO2)C(c1cccs1)N1CCN(c2ccccc2)CC1 (stereo not drawn)	?	-18%	18µM*	6%	8%	3%
Cc1ccc(NC(=O)CCc2c(C)nn(-c3ccc(N4CCCCC4)nn3)c2C)cc1F	?	-3%	?	-15%	-14%	2%
CC(NC(=O)c1ccc(NC(=O)c2nsc3ccccc23)cc1)c1ccccc1 (stereo not drawn)	?	-19%	?	.	16%	-8%
OCC1(CO)CCCC(CO)(CO)C1O	1%	.	0%	-4%	13%	.
O=C(NC1CCN(Cc2ccc(Cl)cc2)CC1)c1cn(-c2ccccc2)nc1-c1cccnc1	16µM*	1%	?	-10%	14%	2%
COc1ccc(/C(C)=N/NC(=O)c2ccc(N(C)C)cc2)cc1	-1%	-9%	-5%	-8%	-5%	9%
